PubChem BioAssay (Tox21)
Values joined by “and” are separate entries in the source; they are usually repeats but may differ in a detail not shown here. Equal entries are not always repeated. Inconclusive results are not listed. Values without a mark were called inactive. Active and inactive are the calls of the source. Calls come from the whole dose curve; as a rule, active = well fitted cell-killing curve with a large enough effect in the repeat runs; inconclusive = weak or mixed curves, or effect the other way; inactive = flat fitted curve, though single readings scatter.

Assay: qHTS RealTime-Glo MT Cell Viability Assay in HEK293 cells - 16 hour (AID 1224872); note: nearly all actives have a fitted effect of over 50% in size; for activity change, negative = cytotoxicity: top concentration of the series differs between compounds
Details: RealTime-Glo luminescence; series mostly up to 76.8 µM; activity change, negative = cytotoxicity: at the top concentration
Source text: National Center for Advancing Translational Sciences [NCATS]
NIH Chemical Genomics Center [NCGC]
U.S. Environmental Protection Agency [EPA]
National Institutes of Environmental Health Sciences [NIEHS]
National Toxicology Program [NTP]
U.S. Food and Drug Administration [FDA]
Measure of cell viability is critical in the cell-base assay. Analysis of cell viability is necessary for the characterization of cell responses to cytotoxic drugs and environmental stress. A RealTime-Glo MT Cell Viability Assay to monitor cell viability in real time of continues cell culture during 40 hours of compound treatment was used to screen Tox21 10K library compounds in Hek293 cells. The RealTime-Glo MT Cell Viability Assay is a nonlytic, homogeneous, bioluminescent method to measure cell viability in real time using a simple, plate-based method. The assay involves adding NanoLuc luciferase and a cell-permeant prosubstrate to cells in culture. Viable cells reduce the proprietary prosubstrate to generate a substrate for NanoLuc luciferase. This substrate diffuses from cells into the surrounding culture medium, where it is rapidly used by the NanoLuc Enzyme to produce a luminescent signal. The signal correlates with the number of viable cells, making the assay well suited for cytotoxicity studies.
Tox21 Assay Protocol Summary:
The mixture of Hek293 cell suspension and reagents were dispensed at 600cells/6 ul/well in 1536-well tissue culture treated black solid bottom plates using a Multidrop dispenser. After the assay plates were incubated at a 37 C/5% CO2 incubator for 5 hours, 23 nL of compounds dissolved in DMSO, positive and negative controls was transferred to the assay plate by a pintool work station. The plates were incubated at 37 C for 40 hours. The luminescence intensity were measured at 0h, 8h, 16h, 24h, 32h and 40h time points using ViewLux plate reader during compound treatment.
% is set by controls: 0 for no effect and ±100 for the full control effect; potency is the fitted concentration of half-maximal effect.

SMILES | activity change, negative = cytotoxicity | Potency
Cc1cc(C)c(/C=C2\C(=O)Nc3ccccc32)[nH]1 | -0.721% [at 35.3 µM] | –
CC1=CCC(=C(C)C)CC1 | 2.04% | –
CCOc1ccc2ccccc2c1C(=O)N[C@@H]1C(=O)N2[C@@H]1SC(C)(C)[C@@H]2C(=O)O | 7.53% [at 35.3 µM] | –
CN1CCC[C@@H]1CCO[C@](C)(c1ccccc1)c1ccc(Cl)cc1 | – | 19 µM (active)
Cc1cc(-n2nc3ccc(Cl)cc3n2)c(O)c(C(C)(C)C)c1 | -12.1% [at 35.3 µM] | –
NC(=S)NC(N)=S | 15.7% | –
Cc1nc2n(c(=O)c1CCN1CCC(c3noc4cc(F)ccc34)CC1)CCCC2 | – | 3.01 µM (active)
CCOC(=O)Cn1cccc1-c1nc(-c2ccc(OC)cc2)c(-c2ccc(OC)cc2)s1 | -18.6% [at 35.3 µM] | –
O=C(O)c1cc(=O)c2ccccc2o1 | 4.16% [at 35.3 µM] | –
O=C(O)c1cc(-c2ccc(F)cc2F)ccc1O | -0.617% [at 35.3 µM] | –
CC(=O)[C@H]1CC[C@H]2[C@@H]3CCC4=CC(=O)CC[C@]4(C)[C@H]3CC[C@]12C | – | 15.4 µM (active) and 19.5 µM (active)
C#C[C@]1(O)CC[C@H]2[C@@H]3[C@H](C)CC4=C(CCC(=O)C4)[C@H]3CC[C@@]21C | -19.1% [at 35.3 µM] | –
Cl[Si](Cl)(c1ccccc1)c1ccccc1 | -5.01% | –
O=S(=O)(O)c1ccccc1/C=C/c1ccc(-c2ccc(/C=C/c3ccccc3S(=O)(=O)O)cc2)cc1 | 6.32% | –
O=[N+]([O-])c1ccc(F)c(Cl)c1 | 3.64% | –
CC(CO)Oc1ccccc1 (stereo not given) | -16.6% | –
CCCCCCCCCCC[C@@H](C[C@@H]1OC(=O)[C@H]1CCCCCC)OC(=O)[C@H](CC(C)C)NC=O | – | 13.4 µM (active)
CCCC(=O)OC(C)(C)Cc1ccccc1 | -19.3% | –
CC(C)CCOC(=O)/C=C/c1ccccc1 | -4.96% | –
C=Cc1cccc(C)c1 | – | inactive

SMILES | activity change, negative = cytotoxicity | Potency
CC(C)(c1cc(Br)c(OCC(Br)CBr)c(Br)c1)c1cc(Br)c(OCC(Br)CBr)c(Br)c1 (stereo not given) | -3.98% [at 35.3 µM] | –
CCCCNS(=O)(=O)c1ccc(C)cc1 | -12.1% | –
Cc1ccc(C)cc1 | 11.7% | –
CC(C)NC[C@@H](O)COc1ccc(CC(N)=O)cc1 | -2.58% [at 35.3 µM] | –
OCC(F)(F)F | 15.6% | –
CC(C)(C)CC(C)(C)c1ccc(Nc2ccc(C(C)(C)CC(C)(C)C)cc2)cc1 | -0.589% [at 6.97 µM] | –
CCC(COC(=O)CCS)(COC(=O)CCS)COC(=O)CCS | -13.6% | –
O=C1CCCCCCCCCCCCCCCO1 | -1.39% | –
CCC(CC)(CC(=O)Nc1cccc(/C=C/c2nc(C3CCC3)cs2)c1)C(=O)O | -10.1% [at 35.3 µM] | –
CCO[Si](OCC)(OCC)OCC | -1.42% | –
C=C(CC)C(=O)c1ccc(OCC(=O)O)c(Cl)c1Cl | – | inactive
Cc1cc(=O)oc2cc(O)cc(O)c12 | -11.3% | –
C1CCC(SSC2CCCCC2)CC1 | -13.3% | –
CCCCC(CC)COC(=O)CCCCC(=O)OCc1ccccc1 (stereo not given) | 1.33% | –
O=C(O)[C@H](O)[C@@H](O)[C@H](O[C@@H]1O[C@H](CO)[C@H](O)[C@H](O)[C@H]1O)[C@H](O)CO | 11.1% [at 35.3 µM] | –
O=[N+]([O-])c1cccc(C(F)(F)F)c1 | 3.8% | –
CC1(C)[C@@H](O)CC[C@]2(C)[C@H]3C(=O)C=C4[C@@H]5C[C@@](C)(C(=O)O)CC[C@]5(C)CC[C@@]4(C)[C@]3(C)CC[C@@H]12 | 2.63% | –
CCc1ccc(Br)cc1 | -1.71% | –
FC(F)(F)c1cccc(Cl)c1 | -11.6% | –
CCCCC/C=C\C/C=C\CCCCCCCC(=O)O | – | inactive
